Measured values published in PubChem BioAssay (Tox21).
Several values for one entry are separate records, joined by “and”; a condition that tells them apart may be missing. Equal values may be shown once. Results filed as inconclusive are left out. A call without a number means that no potency is given here. Some structures have more than one record in an assay (separate samples or runs), and their calls can disagree. Activity calls are given as the source filed them. The call rests on the fitted dose curve; in most records, active means well fitted inhibition curve with a large enough effect in the repeat runs; inconclusive means weak or mixed curves; inactive means no such curve, though single readings can be large or run the other way.

The compounds below were run against Cytochrome P450 3A4 (Homo sapiens) (UniProt P08684) (assay: Cytochrome P450 Family 3 Subfamily A Member 4 (CYP3A4) small molecule antagonists: luciferase reporter qHTS assay (AID 1671201; further: nearly all actives have a fitted effect of over 50% in size)). Details: P450-Glo CYP3A4 enzyme, luciferin luminescence, 1 h; series mostly up to 115 µM.
Sequence of Cytochrome P450 3A4 (Homo sapiens) (P08684 whole entry, looked up): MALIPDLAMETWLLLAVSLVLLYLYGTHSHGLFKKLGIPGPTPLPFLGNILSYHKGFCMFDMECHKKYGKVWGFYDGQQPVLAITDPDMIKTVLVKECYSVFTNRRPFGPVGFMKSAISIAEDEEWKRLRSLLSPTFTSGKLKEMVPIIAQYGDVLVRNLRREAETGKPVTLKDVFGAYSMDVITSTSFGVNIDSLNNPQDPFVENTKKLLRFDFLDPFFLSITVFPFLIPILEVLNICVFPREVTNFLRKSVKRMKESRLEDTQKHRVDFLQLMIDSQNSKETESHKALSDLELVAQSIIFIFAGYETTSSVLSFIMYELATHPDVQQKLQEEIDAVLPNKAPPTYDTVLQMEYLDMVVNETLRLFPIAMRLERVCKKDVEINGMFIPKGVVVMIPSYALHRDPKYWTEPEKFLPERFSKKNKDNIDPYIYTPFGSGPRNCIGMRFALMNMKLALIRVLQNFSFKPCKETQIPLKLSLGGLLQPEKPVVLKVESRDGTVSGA
Excerpt: National Center for Advancing Translational Sciences [NCATS]
U.S. Environmental Protection Agency [EPA]
National Institutes of Environmental Health Sciences [NIEHS]
National Toxicology Program [NTP]
U.S. Food and Drug Administration [FDA]
Cytochrome P450 (CYP) enzymes are membrane-bound hemeproteins that play a key role in metabolism of drugs and xenobiotics. Evaluation of the effect of chemicals on CYP isozymes is useful to minimize the adverse drug reactions and toxicities in drug development process. Tox21 chemicals were tested for their effect on CYP enzyme activities by using P450-Glo (TM) screening systems (Promega Corporation, Madison, WI). These systems provide a luminescent method containing proluciferin substrates and are converted to luciferin products by CYP isozymes. The luciferin products formed are detected with a luciferin detection reagent, and the amount of light produced is proportional to CYP activity. P450-Glo (TM) CYP3A4 screening system (Catalog. No. V9910) was used to detect the compounds that interfere in CYP3A4 activity. The positive control compound used for CYP3A4 assay is ketoconazole (Sigma-Aldrich, St. Louis, MO).
Tox21 Assay Protocol Summary:
Two ul of enzyme-substrate mix was dispensed into medium binding white/solid 1536-well plates (Greiner Bio-One North America Inc., Monroe, NC) using a BioRaptr Flying Reagent Dispenser (FRD, Beckman Coulter, Brea, CA). Compounds dissolved in DMSO and positive control (ketoconazole) were transferred to the assay plates at 23 nl using a Pintool station (Wako, San Diego, CA). The assay plates were incubated at room temperature for 10 min. Then 2 ul of NADPH regeneration solution was added to each well of the assay plates using an FRD and incubated at room temperature for 1 h. The reaction was stopped by adding 4 ul of detection reagent using an FRD and after 20 min incubation at room temperature the luminescence signal was measured using a ViewLux plate reader (Perkin Elmer, Shelton, CT). Data were expressed as relative luminescence units.
Potency means the concentration at half of the fitted maximal effect.

SMILES	Potency	activity change, negative = inhibition
CO[Si](CCCNCCN)(OC)OC	inactive	–
CS(=O)(=O)c1ccc(Cl)cc1	inactive	–
COC(=O)/C=C\C(=O)OC	inactive	–
COc1c2ccoc2cc2oc(=O)ccc12	6.47 µM (active) and 10 µM (active)	–
Nc1cccc(C(F)(F)F)c1	inactive	–
CCCCCCC(=O)O	inactive	–
Cc1nnc(NS(=O)(=O)c2ccc(N)cc2)s1	inactive	–
CC(=O)c1nccs1	inactive	–
CCn1cc(C(=O)O)c(=O)c2cc3c(cc21)OCO3	–	-0.272% [at 23.6 µM] (inactive)
CN1Cc2c(N)cccc2C(c2ccccc2)C1 (stereo not given)	inactive	–
Cc1ccc(C)c(S(=O)(=O)O)c1	inactive	–
CC(C)(CO)CO	inactive	–
CCc1cccc(CC)c1N	inactive	–
O=C(O)C1=NN(c2ccc(S(=O)(=O)O)cc2)C(=O)C1	inactive	–
C1CCCNCC1	inactive	–
CCCCC(CC)COC(=O)c1ccc(C(=O)OCC(CC)CCCC)cc1 (stereo not given)	inactive	–
CC/C(C)=N/O	inactive	–
CCCCCNCCCCC	inactive	–
COc1ccccc1[N+](=O)[O-]	inactive	–
COCN(COC)c1nc(N(COC)COC)nc(N(COC)COC)n1	inactive	–

SMILES	Potency	activity change, negative = inhibition
CC(=O)C(C)C	inactive	–
Cc1ccncc1	inactive	–
C[n+]1ccn(CCO)c1	inactive	–
O=[N+]([O-])c1cc(C(F)(F)F)ccc1Cl	inactive	–
Cc1cccc(C)c1[N+](=O)[O-]	inactive	–
CCCOC(=O)NCCCN(C)C	inactive	–
OCC(CO)(CO)CO	inactive	–
CCOC(=O)CC(=O)OCC	inactive	–
COc1c(Cl)ccc(Cl)c1C(=O)O	inactive	–
C[Si](C)(C)N[Si](C)(C)C	inactive	–
CCCOCC(C)O (stereo not given)	inactive	–
CC(C)=CCC/C(C)=C/C=O	inactive and 35.6 µM (active)	–
Cc1ccc(C(C)C)cc1	inactive	–
Cc1cc(C)cc(O)c1	inactive	–
CC(=O)CC(=O)N(C)C	inactive	–
OCc1ccc(Cl)cc1Cl	inactive	–
Cc1ccc(Cl)cc1	inactive	–
Nc1cccc(N)n1	inactive	–
CCc1cccc(O)c1	inactive	–
CC(=O)Nc1ccc(CC(=O)O)cc1	inactive	–
